These results are taken from PubChem BioAssay (NCATS).

“And” between values parts separate entries of the source, which are not always exact repeats. Equal values may be shown once. Results filed as inconclusive are left out. Some structures have more than one record in an assay (separate samples or runs), and their calls can disagree. The source made the active and inactive calls. Unless noted, the call rests on the fitted dose curve; in most records, active means well fitted curve in the direction sought with a large enough effect; inconclusive means small, poorly fitted or top-dose-only effect, or another doubt; inactive means no such curve, though single readings can be large; an effect the other way counts as inactive or inconclusive.

Assay [1] can be described thus: Cellular Toxicity (caspase-3) BJ (AID 658).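 Further: cells exposed to compound for 16 hours; 0% = DMSO basal and 100% = 10 µM staurosporine.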 The gist of the method:
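Luminescent aminoluciferin-substrate cleavage reports caspase 3/7 activity in normal human BJ fibroblasts after 16 hr compound exposure at 37 °C. Normalized to DMSO (basal) and 10 uM staurosporine (100%); AC50 from Hill fit of concentration-response.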

The nature of assay [2]: Cellular Toxicity (caspase-3) MRC-5 (AID 659).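 Further: 0% = DMSO basal and 100% = 10 µM staurosporine.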 The gist of the method: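 Luminescence from caspase-cleaved aminoluciferin substrate (Caspase-Glo 3/7, 1 hr RT) reports caspase 3/7 activity in MRC-5 lung fibroblasts after 16 hr compound exposure. Normalized to DMSO basal and 10 uM staurosporine as 100%; AC50 from Hill fits.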
A short description of assay [3]: Cellular Toxicity (caspase-3) Mesangial (AID 660).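 Further: combined caspase 3 and 7 activity read by Caspase-Glo luminescence; cells exposed to compound for 16 h before the caspase read.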 The following applies: Potency: caspase-3 activation. The gist of the method:
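Concentration-response qHTS: compound-induced rise in caspase 3/7 luminescence in human mesangial cells after 16 h, normalized to DMSO and 100 uM tamoxifen controls.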

The nature of assay [4]: Cellular Toxicity (caspase-3) SK-N-SH (AID 661).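 Further: cells exposed to compound for 16 hours; 0% = DMSO basal and 100% = 10 µM staurosporine.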 The gist of the method:
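Caspase 3/7 activation is measured as a luminescence increase from aminoluciferin released by substrate cleavage in SK-N-SH cells after 16 hr compound treatment; values are AC50 from concentration-response curves.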

A short description of assay [5]: Cellular Toxicity (caspase-3) H-4-II-E (AID 663).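 Further: cells exposed to compound for 16 hr before readout.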 The following applies: H-4-II-E rat hepatoma, scaled: DMSO 0%, 100 µM tamoxifen 100%; at 92.2 µM (top of the series). The gist of the method: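 Luminescence from caspase-cleaved aminoluciferin substrate, read 20 min after reagent addition, reports caspase 3/7 activation in rat H-4-II-E cells after 16 hr compound exposure. Normalized to DMSO (basal) and 100 uM tamoxifen (100%); AC50 from Hill fits.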

Assay [6] can be described thus: Cellular Toxicity (caspase-3) Hek293 (AID 664).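 Further: cells exposed to compound for 16 h at 37 °C before readout.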 The following applies: HEK293 caspase-3 activation, DMSO = 0%, 100 µM tamoxifen = 100%; at 92.2 µM (top of the series). The gist of the method:
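Activation of caspase-3/7 is measured as increased luminescence from cleaved peptide-aminoluciferin substrate in HEK293 cells treated 16 hours at 37 °C. AC50 values come from Hill-equation fits of concentration-response data.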

Assay [7] can be described thus: Cellular Toxicity (caspase-3) N2a (AID 665).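 Further: compound exposure lasted 16 h at 37 °C before readout.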 The following applies: Potency: caspase-3 activation. The gist of the method:
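Plated mouse neuroblastoma N2a cells received titrated compounds for 16 h in complete medium. Caspase activity was then detected with a peptide-aminoluciferin luminescent reagent.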

Assay [8] can be described thus: Cellular Toxicity (caspase-3) NIH 3T3 (AID 666). The gist of the method:
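Concentration-response qHTS in NIH 3T3 mouse fibroblasts scores caspase-3/7 activation as rising luminescence after 16 hr compound exposure. Signals are scaled between DMSO-only and 100 uM tamoxifen.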

Assay [9] in a line: Cellular Toxicity (caspase-3) Renal Proximal Tubule (AID 667).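 Further: cells exposed to compound for 16 hours at 37 °C before detection; 0% = DMSO basal and 100% = 10 µM staurosporine.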 The following applies: Potency: caspase-3 activation. The gist of the method:
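Freshly isolated primary rat kidney proximal tubule cells, 1000/well, treated 16 hr at 37 °C, then Caspase-Glo 3/7 luminescence after 1 hr. Normalized to DMSO and 10 uM staurosporine; AC50 from Hill fit.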

Assay [10] is described as follows: Confirmation and Secondary Assay for Modulators of Hemoglobin Beta Chain Splicing at IVS2 654 locus (AID 910).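 Further: per-well total GFP intensity by laser scanning cytometry after 2-day treatment; % of control where 0% means no effect.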 The gist of the method:
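HeLa cells stably carrying EGFP interrupted by mutant beta-globin IVS2-654 intron (CMV-driven) were treated with compound for 2 days at 37C; corrected splicing was scored as total peak GFP intensity per well (488 nm excitation, 500-520 nm emission).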

Assay [11] concerns the target Guanine nucleotide-binding protein G(i) subunit alpha-1 (Homo sapiens) (UniProt P63096). Put plainly: qHTS Assay for Inhibitors of RGS12 GoLoco Motif Activity (Green Fluorophore) (AID 879).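 Further: 0% = labeled peptide with Gαi1 and full inhibition = labeled peptide alone without protein; negative values mean loss of peptide binding seen as reduced polarization.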 The gist of the method: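 Fluorescence polarization assay: 50 nM Gαi1 with 10 nM FITC-labeled RGS12 GoLoco peptide in 10 mM Tris pH 7.5, 150 mM NaCl, 0.1 mM GDP, 0.05% NP40, 10 min at room temperature with compound.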

Assay [12] has as its target Cytochrome P450 3A4 (Homo sapiens) (UniProt P08684). Put plainly: qHTS Assay for Activators of Cytochrome P450 3A4 (AID 885). Further: nearly all actives have a fitted effect of over 65% in size. Further: potency means the concentration at half of the fitted maximal effect. The gist of the method:
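Quantitative HTS format: compounds preincubated with 20nM human CYP3A4 and Luciferin-PPXE substrate at KM, reaction started by NADPH regeneration, stopped after 60 min, luciferase luminescence read 20 min later.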
(Quantitative high-throughput screening tests each substance at several concentrations.)

The target of assay [13] is Cytochrome P450 2C19 (Homo sapiens) (UniProt P33261). As to the kind of experiment: qHTS Assay for Inhibitors and Substrates of Cytochrome P450 2C19 (AID 899). Further: nearly all actives have a fitted effect of over 60% in size. Further: potency means the concentration at half of the fitted maximal effect. The gist of the method: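 In 50mM KPO4, the reaction held 5nM enzyme and KM-level (10uM) Luciferin-H EGE; it ran 60 min at 37C after NADPH regeneration and a 10 min compound preincubation. Luminescence values were scaled to 57uM ketoconazole as complete inhibition.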

A short description of assay [14]: qHTS Assay for Identification of Small Molecule Agonists for Thrombopoietin (TPO) Signaling Pathway (AID 917). Further: potency means the concentration at half of the fitted maximal effect. The gist of the method: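 Murine Ba/F3 cells expressing human TPO receptor and GPIIb-promoter luciferase, IL-3-starved overnight, given compound plus TPO at 26 pM (EC50). After 24 h at 37 C, 5% CO2, luminescence read.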
The target of assay [15] is Cytochrome P450 2C9 (Homo sapiens) (UniProt P11712). As to the kind of experiment: qHTS Assay for Inhibitors and Substrates of Cytochrome P450 2C9 (AID 883). Further: nearly all actives have a fitted effect of over 60% in size. Further: potency means the concentration at half of the fitted maximal effect. On activity change, negative = inhibition: on the % scale 0 is the no-effect control and ±100 the full control effect. The gist of the method: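 CYP2C9 deoxyluciferin hydroxylation, 37C, 60 min with NADPH regeneration; 10nM enzyme, 100uM Luciferin-H (KM). Glo detection reagent stopped reaction; luminescence normalized to sulphaphenazole (57uM) full inhibition.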

The nature of assay [16]: qHTS Assay for Identification of Small Molecule Antagonists for NFkB Signaling Pathway (AID 895; active means well fitted inhibition curve with a large enough effect in the signal ratio, with a control signal flat, not every such curve was filed as active; the % refers to the signal ratio; further: on the % scale 0 is the no-effect control and ±100 the full control effect). The gist of the method: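 NFkB-bla ME-180 cervical carcinoma cells with beta-lactamase reporter under NFkB response element; compounds added, then TNF alpha at 10 pM final (EC50), 5 h at 37 C. LiveBLAzer substrate 2 h, room temperature; emission 460/530 nm at 405 nm excitation.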

The target of assay [17] is Cytochrome P450 3A4 (Homo sapiens) (UniProt P08684). As to the kind of experiment: qHTS Assay for Inhibitors and Substrates of Cytochrome P450 3A4 (AID 884). Further: nearly all actives have a fitted effect of over 50% in size. Further: potency means the concentration at half of the fitted maximal effect. On activity change, negative = inhibition: on the % scale 0 is the no-effect control and ±100 the full control effect. The gist of the method: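 20 nM human CYP3A4 with 25 uM Luciferin-PPXE (at KM) in 200 mM KPO4, preincubated 10 min with compound; NADPH regeneration started a 60 min RT reaction. Luciferin detected by luminescence, normalized to 57 uM ketoconazole as full inhibition.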

In assay [18] the target is Cytochrome P450 2D6 (Homo sapiens) (UniProt P10635). As to the kind of experiment: qHTS Assay for Inhibitors and Substrates of Cytochrome P450 2D6 (AID 891). Further: nearly all actives have a fitted effect of over 60% in size. Further: potency means the concentration at half of the fitted maximal effect.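 On activity change, negative = inhibition: luciferin methyl ether substrate demethylated by CYP2D6 with NADPH regeneration; on the % scale 0 is the no-effect control and ±100 the full control effect.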 The gist of the method: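 Human CYP2D6 (5 nM) with 30 uM Luciferin-ME EGE (at Km) in 100 mM KPO4, compound preincubated 10 min, then NADPH regeneration system for 60 min at room temperature. Luciferin read by luminescence; normalized to 1.43 uM quinidine.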
Cytochrome P450 2D6 (Homo sapiens), sequence (P10635 whole entry, looked up): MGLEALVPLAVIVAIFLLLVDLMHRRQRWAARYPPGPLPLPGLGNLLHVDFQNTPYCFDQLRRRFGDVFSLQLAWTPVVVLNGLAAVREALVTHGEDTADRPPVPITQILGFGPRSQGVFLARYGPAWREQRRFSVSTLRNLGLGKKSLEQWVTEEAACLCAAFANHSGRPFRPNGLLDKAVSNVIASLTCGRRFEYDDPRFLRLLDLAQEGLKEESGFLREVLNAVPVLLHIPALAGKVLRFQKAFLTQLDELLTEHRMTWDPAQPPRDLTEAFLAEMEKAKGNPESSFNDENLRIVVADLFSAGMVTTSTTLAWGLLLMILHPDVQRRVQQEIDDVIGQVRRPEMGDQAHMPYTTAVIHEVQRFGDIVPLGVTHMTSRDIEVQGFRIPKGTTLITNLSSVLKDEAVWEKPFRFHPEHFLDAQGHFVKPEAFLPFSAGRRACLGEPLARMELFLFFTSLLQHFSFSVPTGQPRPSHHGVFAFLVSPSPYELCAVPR

Cytochrome P450 3A4 (Homo sapiens), sequence (P08684 whole entry, looked up): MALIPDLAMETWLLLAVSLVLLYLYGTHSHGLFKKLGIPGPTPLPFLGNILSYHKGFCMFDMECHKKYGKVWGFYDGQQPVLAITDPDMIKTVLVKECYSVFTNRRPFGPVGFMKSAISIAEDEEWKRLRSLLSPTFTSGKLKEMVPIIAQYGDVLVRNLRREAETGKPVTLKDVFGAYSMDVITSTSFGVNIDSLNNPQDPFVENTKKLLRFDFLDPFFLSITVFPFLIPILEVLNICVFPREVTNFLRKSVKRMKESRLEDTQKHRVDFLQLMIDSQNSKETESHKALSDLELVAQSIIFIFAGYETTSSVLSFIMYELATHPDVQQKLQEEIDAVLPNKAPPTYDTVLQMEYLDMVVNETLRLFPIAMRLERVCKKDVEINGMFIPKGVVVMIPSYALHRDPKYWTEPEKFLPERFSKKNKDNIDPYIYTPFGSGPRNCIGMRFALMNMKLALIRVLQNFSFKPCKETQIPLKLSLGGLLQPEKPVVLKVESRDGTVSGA
Cytochrome P450 2C19 (Homo sapiens), sequence (P33261 whole entry, looked up): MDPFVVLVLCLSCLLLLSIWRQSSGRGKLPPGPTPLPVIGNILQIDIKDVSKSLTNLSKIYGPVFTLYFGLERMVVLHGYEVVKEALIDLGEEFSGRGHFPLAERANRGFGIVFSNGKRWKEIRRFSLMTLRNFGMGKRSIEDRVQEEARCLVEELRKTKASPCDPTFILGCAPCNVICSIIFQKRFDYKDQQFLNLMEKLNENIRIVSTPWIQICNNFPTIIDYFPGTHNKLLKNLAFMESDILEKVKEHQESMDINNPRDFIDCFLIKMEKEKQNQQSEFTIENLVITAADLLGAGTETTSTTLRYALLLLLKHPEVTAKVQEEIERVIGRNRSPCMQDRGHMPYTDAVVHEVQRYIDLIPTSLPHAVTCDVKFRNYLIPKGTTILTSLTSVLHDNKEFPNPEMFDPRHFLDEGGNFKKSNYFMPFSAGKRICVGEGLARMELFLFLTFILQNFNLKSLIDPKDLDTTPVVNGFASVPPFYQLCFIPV
Guanine nucleotide-binding protein G(i) subunit alpha-1 (Homo sapiens), sequence (P63096 whole entry, looked up): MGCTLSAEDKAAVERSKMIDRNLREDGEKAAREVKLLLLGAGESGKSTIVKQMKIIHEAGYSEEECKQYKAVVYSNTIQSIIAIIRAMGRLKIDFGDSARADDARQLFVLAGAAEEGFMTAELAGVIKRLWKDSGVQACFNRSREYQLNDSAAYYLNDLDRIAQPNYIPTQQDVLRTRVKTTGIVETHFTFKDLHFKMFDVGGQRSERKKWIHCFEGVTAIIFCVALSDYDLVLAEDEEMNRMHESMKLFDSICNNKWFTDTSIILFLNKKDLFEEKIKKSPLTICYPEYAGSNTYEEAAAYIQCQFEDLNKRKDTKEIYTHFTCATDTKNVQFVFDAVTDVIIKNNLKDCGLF
Cytochrome P450 2C9 (Homo sapiens), sequence (P11712 whole entry, looked up): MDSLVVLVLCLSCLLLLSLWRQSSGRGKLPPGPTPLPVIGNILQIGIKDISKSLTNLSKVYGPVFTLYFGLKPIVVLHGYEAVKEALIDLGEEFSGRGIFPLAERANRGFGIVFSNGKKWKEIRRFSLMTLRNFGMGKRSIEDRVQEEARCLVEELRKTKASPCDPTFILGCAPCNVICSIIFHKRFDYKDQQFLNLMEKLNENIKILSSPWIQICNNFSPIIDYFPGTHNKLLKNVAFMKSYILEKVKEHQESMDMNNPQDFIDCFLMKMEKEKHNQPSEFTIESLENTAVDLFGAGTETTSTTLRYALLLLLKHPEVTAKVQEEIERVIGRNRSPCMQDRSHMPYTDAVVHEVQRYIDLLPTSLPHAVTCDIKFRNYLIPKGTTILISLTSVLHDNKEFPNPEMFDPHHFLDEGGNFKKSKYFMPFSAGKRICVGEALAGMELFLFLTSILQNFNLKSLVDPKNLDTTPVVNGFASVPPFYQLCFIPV

Regarding `S=c1[nH]c2ccccc2s1`, the outcome in [1], in assay [2] and in assay [10] was inactive. The Potency entry in assay [3], in assay [4], in [7], in [8] and in assay [9] was “inactive” in each case. For the same compound, the caspase-3 activation was 0.172% (inactive) in [5] and 1.33% (inactive) in assay [6].
Take `CC(C)(C=O)Cc1cc(C(C)(C)C)c(O)c(C(C)(C)C)c1`: the result in assay [11] was inactive. For the same compound, the Potency result in assay [12], in assay [13] and in assay [14] was “inactive” each time.
On to `C=C[C@H]1CN2CC[C@@H]1C[C@@H]2[C@@H](O)c1ccnc2ccc(OC)cc12`, for which the compound was classed as inactive in [11] and in assay [15]. In addition, the Potency result in [16] and in assay [14] was “inactive” in each case.
Consider `COc1cc2c(CCNC(C)=O)c[nH]c2cc1Cl`, for which, in [11], the result was inactive. Further, the Potency result in assay [12] is “inactive”. Further, the Potency entry in [13] was “inactive and 5.01 µM (active)”.
For `O=c1[nH]c2ccccc2n1CCCN1CCN(C(c2ccccc2)c2ccccc2)CC1`, the call in assay [11] was inactive. The Potency entry in assay [17] and in assay [14] was “inactive” throughout. Besides, the Potency is 15800 nM (active) in assay [12] and 794 nM (active) in [18].
With `Clc1ccc(N2CCN(Cc3c[nH]c4ncccc34)CC2)cc1`, the result in assay [11] was inactive. Also, the Potency result in assay [14] is “inactive”.
For `N=C(N)SCCc1ccc(CCSC(=N)N)cc1`, the outcome in [11] was inactive. Also, the Potency result in [17], in [16] and in assay [14] was “inactive” each time.
On to `NCCCS(=O)(=O)O`, for which the compound was classed as inactive in [11] and in assay [10].
With `CC(=O)SCC[N+](C)(C)C`, the compound was called inactive in [11]. Besides, the Potency result in assay [16], in assay [13] and in assay [14] was “inactive” throughout.
For the compound `N#C/C(=C\c1ccc(O)c(O)c1)C(=O)NCc1ccccc1`, the Potency entry in assay [15], in [12], in [18] and in [13] was “inactive” throughout.
For `Fc1ccc(C(OCCCc2cnc[nH]2)c2ccc(F)cc2)cc1`, in assay [11], the call was inactive. Also, the Potency in assay [17] was 794 nM (active); in [18], 631 nM (active); in [13] it was 4 nM (active). In [12], the Potency entry is “inactive”.
Take `Cc1nc2sccn2c(=O)c1CCN1CCC(=C(c2ccccc2)c2ccc(F)cc2)CC1`: the Potency was 31600 nM (active) in assay [15] and 7940 nM (active) in assay [18]. The Potency entry in assay [17] was “inactive”.
Consider `CCN1/C(=C/C(C)=O)Sc2ccc(OC)cc21`, for which the result in assay [11] was inactive. Also, the Potency entry in assay [12] was “inactive”.
As to `O=C(c1cc(O)c(O)c([N+](=O)[O-])c1)c1ccccc1F`, the call in assay [11] was inactive. Also, in [15], the Potency is 1260 nM (active). Further, the Potency entry in [12] and in assay [14] was “inactive” each time.
As to `NCCCCC(=O)O`, the outcome in assay [11] and in assay [10] was inactive. The Potency entry in assay [17], in assay [18] and in [14] was “inactive” throughout.
Regarding `CCCN(CC1CC1)c1nc(C)nc(Nc2c(Cl)cc(Cl)cc2Cl)c1Cl`, the compound was classed as inactive in assay [11]. In addition, the Potency result in assay [12] and in assay [14] was “inactive” in each case. In addition, the Potency entry in assay [18] is “inactive and 1.58 µM (active)”.
Take `NCCSSCCN`: the compound was called inactive in assay [11] and in [10]. In addition, the Potency entry in assay [17] and in assay [16] was “inactive” each time.
Turning to `COc1ccccc1N1CCN(CCCCNS(=O)(=O)c2cccc3c(N(C)C)cccc23)CC1`, the result in [11] was inactive. Also, the figures for the Potency in assay [17] and in assay [13] were 2510 nM (active) and 501 nM (active), respectively. For the same compound, in assay [12], the Potency entry is “inactive”.
On to `Cc1cc(NC(=O)Nc2ccc3c(ccn3C)c2)sn1`, for which, in assay [11], the call was inactive. The Potency result in assay [12] and in assay [16] was “inactive” in each case. Further, the Potency result in [13] was “inactive and 3.16 µM (active)”; in assay [14], 1580 nM (active).
Consider `CN1CCc2cc(NC(=O)Nc3cccnc3)ccc21`, for which the result in assay [11] was inactive. The Potency entry in assay [12] is “inactive”. Further, in assay [14], the Potency is 1580 nM (active).
Regarding `COc1ccc(/C=C/C(=O)Nc2ccccc2C(=O)O)cc1OC`, in assay [11], the compound was called inactive. The Potency result in assay [12] is “inactive”.
As to `O=C(O)CC[C@@H](C(=O)O)N1C(=O)c2ccccc2C1=O`, the compound was classed as inactive in [11]. Also, the Potency entry in [17] and in [14] was “inactive” throughout. For the same compound, the activity change, negative = inhibition in assay [18] was 21.6% [at 11.4 µM] (inactive).
